An excerpt weighted towards active compounds, which were near 19% of everything screened.
TDP1 cell noCPT – qHTS for Inhibitors of human tyrosyl-DNA phosphodiesterase 1 (TDP1): qHTS in cells in absence of CPT; AID 686978, 2013; actives 15% (n = 420,000); DT40 Tdp1-/- hTDP1 cells, no CPT, ATP luminescence, 48 h; Potency, µM (titrated, usually from 46.2 µM), inactives show top-dose activity change, negative = growth inhibition, actives largely listed as inhibitors; also: potency is read from the fitted curve at half-maximal effect; % is scaled to controls: 0 for no effect and ±100 for the full control effect; nearly all actives have a fitted effect of over 55% in size
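Cells were dispensed at 400 per well, compounds added by pin tool, plates incubated ≥48 hr at 37 °C, then CellTiter-Glo added for 30 min at room temperature before luminescence reading. Line: DT40 Tdp1-/- complemented with hTDP1; camptothecin omitted.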
SW480 rereplic – A quantitative high throughput screen for small molecules that induce DNA re-replication in SW480 colon adenocarcinoma cells; SW480 DNA re-replication, Hoechst DNA content imaging, 48 h; Potency, µM (series often up to 46.1 µM), inactives show at the highest dose re-replication activation, most hits filed as activators; actives 1.8% (n = 340,000); AID 624297, 2012; also: potency is read from the fitted curve at half-maximal effect; % of control where 0% means no effect; nearly all actives have a fitted effect of over 55% in size
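Treated cells incubate 48 hr (37 C, 5% CO2), are stained 40 min with Hoechst, and nuclear fluorescence is enumerated; a rise in nuclei with high DNA signal marks re-replication.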
DT40 TDP1 CPT – qHTS for Inhibitors of human tyrosyl-DNA phosphodiesterase 1 (TDP1): qHTS in cells in presence of CPT. chicken DT40 Tdp1-/-;hTDP1 cells + 20 nM CPT, ATP luminescence, 48 h. Potency, µM (series often up to 46.2 µM), without a hit: top-dose activity change, negative = growth inhibition, actives largely listed as inhibitors. actives 12% (n = 420,000); also: potency is read from the fitted curve at half-maximal effect; % is scaled to controls: 0 for no effect and ±100 for the full control effect; nearly all actives have a fitted effect of over 55% in size
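Chicken DT40 Tdp1-/- cells stably complemented with human TDP1 were seeded at 400 cells/well in medium containing 20 nM camptothecin, exposed to pin-transferred compounds, and grown at 37 °C for at least 48 hr. Viability was read as ATP luminescence.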
MCF10A rereplic – A quantitative high throughput screen for small molecules that induce DNA re-replication in MCF 10a normal breast cells; MCF 10A DNA re-replication, Hoechst nuclear intensity, 48 h; Potency, µM (series often up to 46.1 µM), for the others: at the top dose activity, positive = re-replication, hits mostly activators; actives 2.9% (n = 350,000); AID 624296, 2012; also: potency is read from the fitted curve at half-maximal effect; % of control where 0% means no effect; nearly all actives have a fitted effect of over 50% in size
BCR signal inh – qHTS Assay to Find Inhibitors of Chronic Active B-Cell Receptor Signaling; ABC-DLBCL IkBa-CBG/CBR reporter, luminescence ratio, 4 h; Potency, µM (series often up to 46.1 µM), for inactives: at the top dose activity change, negative = inhibition, usual class: inhibitors; actives 0.05% (n = 340,000); active = well fitted inhibition curve with a large enough effect in the signal ratio, with a control signal flat, not every such curve was filed as active; inconclusive = small, poorly fitted or top-dose-only effect, or effect the other way, or a change in a side signal; the % refers to the signal ratio;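 also: potency is read from the fitted curve at half-maximal effect; plate controls were basal doxycycline-induced cells for no effect and cells given 10 µM MG132 for full effect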
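Doxycycline induced both beetle luciferases in TMD8 lymphoma cells; IKK-driven degradation limits the IkappaBalpha-fused green signal, while red luminescence normalises for cell number and nonspecific effects. Compounds tested up to 46 uM, 4 hrs.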
IL1B secr inh – qHTS for Inhibitors of Inflammasome Signaling: IL-1-beta AlphaLISA Primary Screen; THP-1 LPS/ATP IL-1B secretion, AlphaLISA, 16 h; active compounds read low; activity change, % at 57.5 µM; actives 4.7% (n = 360,000); AID 743279, 2014; in the data active = activity change below about -50%; inconclusive = mostly about -30% to -49%; also: % is scaled to controls: 0 for no effect and ±100 for the full control effect
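Secreted IL-1B measured by AlphaLISA bead assay after 16 h compound exposure of THP-1 cells; compounds (final up to 57.5 uM) added 1 h before LPS (250 ng/mL) and ATP (1.25 mM) stimulation; lower signal means less secretion.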
* marks the source's active call; other numbers are inactive results; i = inactive; ? = inconclusive; · = no result given; [ ] = dose if it differs, or a comment. Unless noted, calls follow the shape of the dose curve; as a rule, active = well fitted curve in the direction sought with a large enough effect; inconclusive = small, poorly fitted or top-dose-only effect, or another doubt; inactive = no such curve, though single readings can be large; an effect the other way counts as inactive or inconclusive.

SMILES	TDP1 cell noCPT	SW480 rereplic	DT40 TDP1 CPT	MCF10A rereplic	BCR signal inh	IL1B secr inh
COCCn1c(C)cc(C(=O)CSc2nc3ccccc3o2)c1C	?	-10%	26µM*	4%	-2%	19
COc1ccc(OC)c(Nc2cc(C)nc3ccccc23)c1	18µM*	18%	18µM*	?	-2%	-13
Cc1cc(C)nc(NC(=NCCc2c[nH]c3ccccc23)NC(=O)Nc2ccccc2)n1	18µM*	?	?	26µM*	?	-23
Fc1cccc(CSc2ccc(-c3cccs3)nn2)c1	?	·	-29%	·	·	·
COC(=O)c1ccccc1NC(=O)c1ccc2c(Cl)c3c(nc2c1)CCCC3	4%	·	2%	·	·	·
Cc1cccc(N2CCN(C(=O)c3cc(S(=O)(=O)N4CCCC4)cn3C)CC2)c1C	?	15µM*	23µM*	8.2µM*	-17%	28
CCOC(=O)N1CCN(c2nnc(-c3ccc(C)cc3)c3ccccc23)CC1	?	-4%	?	13%	-3%	-67*
O=C(O)c1ccc(C(S(=O)(=O)c2ccccc2)S(=O)(=O)c2ccccc2)cc1	-8%	·	11%	·	·	-7
COc1ccccc1Cn1c(SCC(N)=O)nc2c(oc3ccccc32)c1=O	0%	3%	?	2%	15%	-25
CCOC(=O)Cn1cc(C(=O)C(C)(C)C)c2ccccc21	-15%	-7%	?	-14%	0%	0
CCN(Cc1nc2ccccc2c(=O)[nH]1)C(=O)c1ccc(C)c(NC(=O)c2ccco2)c1	?	-3%	-23%	1%	-1%	-5
CC(C)CCNC(=O)c1ccc2nc(CCc3ccccc3)oc2c1	-19%	·	8%	·	·	·
COc1ccccc1CNC(=O)CCNC(=O)c1ccco1	14%	0%	10%	4%	7%	-8
CN1c2ccccc2C(=O)NC1c1ccc(Cl)cc1 (stereo not drawn)	-20%	37%	-5%	2%	-2%	12
Cc1ccc(C(=O)NCC(c2ccc(F)cc2)N2CCOCC2)cc1 (stereo not drawn)	6%	-21%	0%	28%	-1%	3
O=CN/N=C/c1c(O)ccc2ccccc12	6.5µM*	18%	7.3µM*	1%	?	245
O=C(NC1CCCCC1)c1cccc2c(-c3ccc(F)c(F)c3)coc12	?	·	?	·	·	-19
Cc1ccccc1-c1nc(CN2CCCC(C(=O)NCc3cccnc3)C2)c(C)o1 (stereo not drawn)	16µM*	-24%	23µM*	18%	5%	-5
Cc1ccc(NC(=O)CSc2nn(-c3ccc(Cl)cc3)c(=S)s2)cc1S(=O)(=O)N(C)C	?	·	9.2µM*	13%	19%	15
O=C(Nc1ccc(Oc2ccccc2)cc1)c1csc([C@@H]2O[C@H](CO)[C@@H](O)[C@H]2O)n1	21µM*	·	16µM*	·	·	71
Cc1ccc(C)c(N2CCN(S(=O)(=O)c3cc(C(=O)Nc4cc(Cl)cc(Cl)c4)ccc3F)CC2)c1	16µM*	·	12µM*	·	-4%	·
CSc1ccc(CN2CCC(C(=O)NCc3ccc(C)cc3)CC2)cc1	-29%	21%	?	?	?	-27
Cc1cccc(OCCCC(=O)Nc2ccc(Cl)c(S(=O)(=O)N3CCOCC3)c2)c1	12µM*	-4%	23µM*	?	-1%	-20
CCc1nc2c(OCc3ccc(Cl)cc3Cl)cccn2c1N(C)C(=O)CC(C)C	6.5µM*	·	?	·	·	-53*
COc1ccc(NC(=O)C2CCN(S(=O)(=O)c3ccc4c(c3)CC(C)N4C(C)=O)CC2)cc1OC (stereo not drawn)	?	9%	?	17%	10%	8
SMILES	TDP1 cell noCPT	SW480 rereplic	DT40 TDP1 CPT	MCF10A rereplic	BCR signal inh	IL1B secr inh
CCc1ccc(S(=O)(=O)N(C(=O)c2ccncc2)c2ccc3oc(C)c(C(=O)OC)c3c2)cc1	2.6µM*	·	2.9µM*	·	·	·
O=C(Nc1nc2c(s1)CCCC2)c1ccc2ncsc2c1	?	-3%	16µM*	?	?	0
Cn1c(N2CCCC2)nc2c1c(=O)n(Cc1ccc(Cl)cc1)c(=O)n2C	?	-3%	?	6%	0%	-17
CC[N+](CC)(CC)CC(=O)Nc1ccc(SC(F)F)cc1	-19%	-8%	?	3%	0%	-96*
COc1cc2c(cc1OC)CN(C(=O)CNC(=O)c1ccc(OC(F)F)cc1)CC2	-9%	-11%	10%	-13%	1%	i
O=C1NC[C@H](Cc2ccccc2)N(C[C@@H]2CCCN2C[C@H](Cc2ccc(O)cc2)N2C[C@H](Cc3ccccc3)N(CC3CCCCCC3)C(=O)C2=O)C1=O	?	·	?	·	·	-83*
COC(=O)C1N2C(=O)N(C)[C@H](C(=O)OC)[C@H]2SC1(C)C (stereo partly drawn)	-3%	·	-9%	·	·	·
COc1ccc(NC(=O)c2c(NC(=O)C(F)(F)F)sc3c2CCCCC3)cc1	18µM*	·	?	·	·	·
O=[N+]([O-])c1ccc(Cl)c(S(=O)(=O)/N=C(/c2ccccc2)N2CCOCC2)c1	0%	-17%	-1%	-2%	-8%	22
Nc1c(C(=O)NC2CCCC2)c2nc3ccccc3nc2n1/N=C/c1ccco1	-28%	1.5µM*	1%	?	?	-15
Cc1ccc(C(NC(=O)NC(C)c2ccccc2)C(Cl)(Cl)Cl)cc1F (stereo not drawn)	-85%	?	18µM*	15µM*	?	-62*
Cc1nn(C)c(C(=O)Sc2ccccc2)c1[N+](=O)[O-]	23µM*	-2%	?	68%	?	-13
COC(=O)[C@]12CCCCC=C1N(Cc1ccccc1)C(=O)[C@H](CC(=O)NCCc1ccccc1OC)C2	?	·	?	·	·	3
O=C(c1cnn2c(C(F)(F)F)cc(-c3ccccc3)nc12)N1CCOCC1	-18%	1%	?	1%	-4%	-9
O=C(c1ccccc1)c1cc(Cl)ccc1N1C(=O)C=CC1=O	1.2µM*	18µM*	2.3µM*	?	?	-80*
CCc1ccc(NC(=O)N2CCN(C(=O)C3CCCO3)CC2)cc1 (stereo not drawn)	3%	1%	9%	-3%	5%	7
CCN(CC)S(=O)(=O)c1ccc2oc(SCC3CN=C(c4ccc(OC)cc4)S3)nc2c1 (stereo not drawn)	16µM*	-6%	?	?	?	-9
